# Reference: PubChem BioAssay
# Values joined by “and” are separate entries in the source; they are usually repeats but may differ in a detail not shown here. Equal values may be shown once. Results filed as inconclusive are left out. Active and inactive are the calls of the source. Rule as the data show it, unless noted: active = inhibition above about 80%; inactive = the rest.
# How the values were obtained:
# [1] = viability loss in pontine glioma line – cell-based, JHH-DIPG-1, MIPE4.0, CellTiter-Glo, qHTS, dose response (AID 1347062; cut-off not given, nearly all actives have AC50 up to about 27 µM); details: JHH-DIPG-1 viability, CellTiter-Glo ATP luminescence
# [2] = viability loss in pontine glioma line – cell-based, SU-DIPG-XIII, MIPE5.0, CellTiter-Glo, qHTS, dose response (AID 1347064; cut-off not given, nearly all actives have AC50 up to about 23 µM); details: CellTiter-Glo ATP luminescence
# [3] = viability loss in pontine glioma line – cell-based, SU-DIPG-XXV, MIPE5.0, CellTiter-Glo, qHTS, dose response (AID 1347065; cut-off not given, nearly all actives have AC50 up to about 26 µM;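 also: cells exposed to compound for 48 hours before ATP readout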); details: CellTiter-Glo ATP luminescence
# [4] = JHH-DIPG-1 glioma cell viability, MIPE5.0 library, CellTiter-Glo luminescence, qHTS (AID 1347067; cut-off not given, nearly all actives have AC50 up to about 26 µM;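 also: cells exposed to compound for 48 hours before readout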); details: JHH-DIPG-1 glioma viability, CellTiter-Glo ATP luminescence
# [5] = growth inhibition of DIPG cells – cell-based, MIPE5.0 library, qHTS (AID 1347068; cut-off not given, nearly all actives have IC50 up to about 30 µM); details: SU-DIPG-XXV viability
# [6] = growth inhibition, single agents and combos, LFS_MB_1R, cell-based, cisplatin or BGB combos, synergistic combos for chromothripsis tumors (AID 1671452); details: LFS_MB_1R medulloblastoma cells, stronger effect = higher value;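 also: cells exposed for 96 hours before readout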
# [7] = growth inhibition, single agents and combos, CRL2098, cell-based, BGB or cisplatin IC20 combos, synergistic combos for chromothripsis tumors (AID 1671454); details: CRL2098 osteosarcoma cells, drug combinations, stronger effect = higher value;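 also: cells exposed for 96 h before readout; 0% = vehicle DMSO and 100% = killing by high DMSO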
# [8] = growth inhibition, single agents and combos, HD-MB03, cell-based, BGB or cisplatin IC20 combos, synergistic combos for chromothripsis tumors (AID 1671455; in the data active = inhibition above about 83%;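 also: 0% = vehicle DMSO and 100% = high DMSO as cytotoxic control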); details: HD-MB03 medulloblastoma cells, stronger effect = higher value
# [9] = growth inhibition, single agents and combos, UWB1.289, cell-based, BGB or cisplatin combos, synergistic combos for chromothripsis tumors (AID 1671456); details: UWB1.289 ovarian carcinoma cells, stronger effect = higher value;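 also: cells exposed to compound for four days; 0% = vehicle DMSO and 100% = killing by high DMSO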
# [10] = growth inhibition, single agents and combos, LFS_MB_2R, cell-based, cisplatin combos, synergistic combos for chromothripsis tumors (AID 1671457); details: LFS_MB_2R medulloblastoma cells, stronger effect = higher value;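 also: cells exposed to compound for four days before readout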
# [11] = UWB1.289_BRCA1 ovarian cancer growth, cell-based, BGB or cisplatin combinations (AID 1671459); details: UWB1.289 BRCA1 ovarian carcinoma, drug combinations, stronger effect = higher value
# [12] = drug combination toxicity in non-malignant astrocytes – cell-based, BGB or cisplatin IC20 combos, cytotoxicity control for chromothriptic childhood tumor combination screen (AID 1671460); details: Human astrocytes, viability inhibition, drug combinations, at 0.5 µM, stronger effect = higher value;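 also: cells exposed to compounds for 96 hours before viability readout; 0% = vehicle and 100% = killing control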
# [13] = BT084 cell growth, single and combined drugs, ICGC_MB145, cisplatin and BGB IC40 combos (AID 1671461); details: BT084 medulloblastoma cells, drug combinations, stronger effect = higher value;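 also: cells exposed to drugs for 96 hours; 0% = vehicle DMSO and 100% = high DMSO full killing control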
# [14] = RCMB18 cell growth, single agent and combined, cisplatin and BGB IC40 combos (AID 1671462); details: RCMB18 medulloblastoma cells, stronger effect = higher value;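 also: cells exposed to compound for four days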
# [15] = CRL1545 cell growth, single agent and combined, cisplatin and BGB IC20 combos (AID 1671464); details: CRL1545 osteosarcoma cells, stronger effect = higher value;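 also: cells exposed to compound for 96 hours before readout; 0% = vehicle DMSO and 100% = high DMSO killing control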
# [16] = biological target: ATP-dependent translocase ABCB1 (Homo sapiens) (UniProt P08183); assay: P-glycoprotein substrate transport blockade – cell-based (AID 377; in the data active = fluorescence slope change above about 50%); details: MDR1-expressing cells, fluorescent substrate accumulation slope; stronger effect = higher value; concentration not given here
# Sequence of ATP-dependent translocase ABCB1 (Homo sapiens) (P08183 whole entry, looked up): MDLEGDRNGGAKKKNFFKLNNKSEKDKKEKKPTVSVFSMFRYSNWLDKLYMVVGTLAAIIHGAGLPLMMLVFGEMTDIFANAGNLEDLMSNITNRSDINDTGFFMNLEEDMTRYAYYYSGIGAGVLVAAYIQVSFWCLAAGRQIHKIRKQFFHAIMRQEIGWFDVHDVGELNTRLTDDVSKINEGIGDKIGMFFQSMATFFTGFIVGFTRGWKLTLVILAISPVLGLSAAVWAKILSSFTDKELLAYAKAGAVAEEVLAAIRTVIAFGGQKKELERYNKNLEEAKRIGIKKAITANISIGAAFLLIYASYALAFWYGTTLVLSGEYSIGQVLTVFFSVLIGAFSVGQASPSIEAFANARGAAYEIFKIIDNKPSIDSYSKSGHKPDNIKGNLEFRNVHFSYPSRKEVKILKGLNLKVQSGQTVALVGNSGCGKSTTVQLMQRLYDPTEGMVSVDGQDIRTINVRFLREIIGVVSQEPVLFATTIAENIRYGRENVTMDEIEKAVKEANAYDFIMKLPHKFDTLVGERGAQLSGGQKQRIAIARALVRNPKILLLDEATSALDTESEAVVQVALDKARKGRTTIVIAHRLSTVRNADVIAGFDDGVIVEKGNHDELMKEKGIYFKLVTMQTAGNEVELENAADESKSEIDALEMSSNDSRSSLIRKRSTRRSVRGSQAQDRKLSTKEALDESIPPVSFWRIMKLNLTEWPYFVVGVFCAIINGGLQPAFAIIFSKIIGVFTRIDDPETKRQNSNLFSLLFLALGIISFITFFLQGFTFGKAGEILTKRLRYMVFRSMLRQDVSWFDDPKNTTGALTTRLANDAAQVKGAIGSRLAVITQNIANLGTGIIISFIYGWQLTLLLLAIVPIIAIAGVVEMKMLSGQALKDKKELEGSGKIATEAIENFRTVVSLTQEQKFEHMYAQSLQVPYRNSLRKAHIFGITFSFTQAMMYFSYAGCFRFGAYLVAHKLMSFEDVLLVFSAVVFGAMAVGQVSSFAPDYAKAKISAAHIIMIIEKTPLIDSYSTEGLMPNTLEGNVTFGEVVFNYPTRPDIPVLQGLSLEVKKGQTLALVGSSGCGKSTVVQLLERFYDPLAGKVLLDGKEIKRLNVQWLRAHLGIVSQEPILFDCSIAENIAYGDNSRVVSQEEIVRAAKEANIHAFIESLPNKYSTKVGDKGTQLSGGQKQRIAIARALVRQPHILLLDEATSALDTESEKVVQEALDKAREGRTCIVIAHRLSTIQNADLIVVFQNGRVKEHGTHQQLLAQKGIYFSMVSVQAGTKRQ
# [17] = viability loss in pontine glioma line – cell-based, SU-DIPG-IV, MIPE4.0, CellTiter-Glo, qHTS, dose response (AID 1347063; cut-off not given, nearly all actives have AC50 up to about 30 µM;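 also: compound exposure lasted 48 hours before the viability readout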); details: CellTiter-Glo ATP luminescence
# [18] = growth inhibition of DIPG cells – cell-based, MIPE4.0 library, CellTiter-Glo luminescence, qHTS (AID 1347066; cut-off not given, nearly all actives have AC50 up to about 30 µM;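 also: cells exposed to compound for 48 hours before readout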); details: SU-DIPG-VI viability, CellTiter-Glo ATP luminescence
# [19] = biological target: Mitogen-activated protein kinase 7 (Homo sapiens) (UniProt Q13164); assay: Gal4-ERK5 driven luciferase induction – cell-based, HTS, primary screen (AID 1508626;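 active = luciferase signal above three times the same-plate solvent-only control wells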;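 also: luciferase driven by Gal4-ERK5 fusion binding five Gal4 sites before minimal TATA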); details: HeLa Gal4-ERK5 transactivation, 18 h, at 5 µM, stronger effect = higher value
# Sequence of Mitogen-activated protein kinase 7 (Homo sapiens) (Q13164 whole entry, looked up, the tested form may be a part): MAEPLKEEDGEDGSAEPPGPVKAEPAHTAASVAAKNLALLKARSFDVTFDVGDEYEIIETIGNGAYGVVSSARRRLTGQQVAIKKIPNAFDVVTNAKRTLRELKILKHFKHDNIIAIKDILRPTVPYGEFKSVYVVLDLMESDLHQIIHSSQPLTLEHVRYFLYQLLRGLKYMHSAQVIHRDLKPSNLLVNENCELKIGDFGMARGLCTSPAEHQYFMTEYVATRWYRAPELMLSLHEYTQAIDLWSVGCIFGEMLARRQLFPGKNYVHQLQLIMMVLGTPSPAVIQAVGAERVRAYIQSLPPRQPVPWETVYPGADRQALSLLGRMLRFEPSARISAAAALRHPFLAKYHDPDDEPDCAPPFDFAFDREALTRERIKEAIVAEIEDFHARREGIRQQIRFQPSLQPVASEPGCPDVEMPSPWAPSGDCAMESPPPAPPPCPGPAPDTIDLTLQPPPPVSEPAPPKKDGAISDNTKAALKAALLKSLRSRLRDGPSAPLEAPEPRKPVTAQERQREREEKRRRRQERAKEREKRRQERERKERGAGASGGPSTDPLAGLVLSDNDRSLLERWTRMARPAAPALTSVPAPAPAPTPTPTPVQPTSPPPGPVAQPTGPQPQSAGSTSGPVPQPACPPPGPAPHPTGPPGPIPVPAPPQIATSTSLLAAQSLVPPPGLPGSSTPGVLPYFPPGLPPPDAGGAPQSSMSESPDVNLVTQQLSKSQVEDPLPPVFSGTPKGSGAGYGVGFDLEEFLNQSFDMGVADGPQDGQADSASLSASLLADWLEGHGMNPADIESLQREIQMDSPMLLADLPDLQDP
# [20] = galactose survival enhancers in mitochondrial complex I cybrids – cell-based, galactose medium, ATP luminescence, primary screen (AID 1645843;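 active = z-score of at least 1.8 in each of two replicates, scored against plate mean and spread of sample wells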;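 also: positive z means more ATP and so rescue of galactose-driven cybrid death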); details: complex I mutant cybrid cells, 72 h, stronger effect = higher value
# [21] = measured here: combination with BGB IC40, at 0.05 µM
# [22] = measured here: combination with cisplatin, at 0.5 µM
# [23] = measured here: combination with cisplatin, at 5 µM
# [24] = measured here: combination with BGB at IC20, at 0.5 µM
# [25] = measured here: combination with cisplatin at IC20, at 0.5 µM
# [26] = measured here: combo with BGB at IC20, at 0.5 µM
# [27] = measured here: combo with cisplatin at IC20, at 0.5 µM
# [28] = measured here: inhibition with BGB combination, at 0.05 µM
# [29] = measured here: inhibition with cisplatin combination, at 0.05 µM
# [30] = BGB combination, concentration series, at 5 µM
# [31] = cisplatin combination, concentration series, at 5 µM
# [32] = measured here: combo with BGB IC20
# [33] = measured here: combo with cisplatin IC20
# [34] = cisplatin combination, at 0.5 µM
# [35] = measured here: BGB IC40 combination 0.05 uM, at 0.05 µM
# [36] = measured here: BGB IC40 combination, at 0.05 µM
# [37] = measured here: with BGB IC20 combination, at 0.5 µM
# [38] = measured here: with cisplatin IC20 combination, at 0.5 µM
smiles,measurement,setting,value
CNC1CCCN(c2c(F)cc3c(=O)c(C(=O)O)cn(C4CC4)c3c2OC)C1 (stereo unspecified),outcome,[1],inactive
same,outcome,[2],inactive
same,outcome,[3],inactive
same,outcome,[4],inactive
same,outcome,[5],inactive
same,inhibition,[6]; at 0.5 µM,-44.6% (inactive)
same,inhibition,[6]; [21],-12.2%
same,inhibition,[6]; [22],-60.6%
same,inhibition,[6]; [23],-26%
same,inhibition,[7]; at 0.5 µM,-81.1% (inactive)
same,inhibition,[7]; [24],-82.3%
same,inhibition,[7]; [25],-105%
same,inhibition,[8]; at 0.5 µM,-11% (inactive)
same,inhibition,[8]; [26],-20.4%
same,inhibition,[8]; [27],-17.8%
same,inhibition,[9]; at 0.5 µM,-14.8% (inactive)
same,inhibition,[9]; [28],-34.6%
same,inhibition,[9]; [29],0.742%
same,inhibition,[10]; at 0.5 µM,-13.2% (inactive)
same,inhibition,[10]; [22],-14.1%
same,inhibition,[10]; [23],-12.8%
same,inhibition,[11]; [30],-8.91%
same,inhibition,[11]; at 0.5 µM,-19.1% (inactive)
same,inhibition,[11]; [31],-12.5%
same,inhibition,[12],2.51% (inactive)
same,inhibition,[12]; [32],-0.992%
same,inhibition,[12]; [33],-5.96%
same,inhibition,[13]; at 0.5 µM,-3.94% (inactive)
same,inhibition,[13]; [34],-12.4%
same,inhibition,"[13]; cisplatin combination, at 5 µM",-20.7%
same,inhibition,[13]; [35],-4.46%
same,inhibition,"[13]; single agent, at 5 µM",-9.28%
same,inhibition,[14]; at 0.5 µM,-11% (inactive)
same,inhibition,"[14]; cisplatin combo, at 5 µM",-11%
same,inhibition,[14]; [36],-0.266%
same,inhibition,[14]; [22],-4.57%
same,inhibition,"[14]; single agent, at 5 µM",-28%
same,inhibition,[15]; at 0.5 µM,-47.5% (inactive)
same,inhibition,[15]; [37],-52.5%
same,inhibition,[15]; [38],-45%
same,inhibition,"[15]; single agent, at 0.05 µM",2.8%
same,inhibition,"[15]; single agent, at 5 µM",-16.1%
NC(N)=NC(N)=NCCc1ccccc1,fluorescence slope change,[16],100% (active)
same,outcome,[1],inactive
same,outcome,[17],inactive
same,outcome,[2],inactive
same,outcome,[3],inactive
same,outcome,[18],inactive
same,outcome,[4],inactive
same,outcome,[5],inactive
same,luciferase signal,[19],40 AU (inactive)
same,z-score,[20],-2.58 (inactive)
CCCCCCCCCCCCCCCCCCCCCCO,outcome,[1],inactive
same,outcome,[17],inactive
same,outcome,[2],inactive
same,outcome,[3],inactive
same,outcome,[18],inactive
same,outcome,[4],inactive
same,outcome,[5],inactive
same,luciferase signal,[19],140 AU (inactive)
CCN(CC)C(=O)c1ccc(O)c(OC)c1,fluorescence slope change,[16],53.1% (active)
same,luciferase signal,[19],52 AU (inactive)
same,z-score,[20],0.21 (inactive)
O=C(O)c1cc(=O)[nH]c(=O)[nH]1,outcome,[1],inactive
same,outcome,[17],inactive
same,outcome,[2],inactive
same,outcome,[3],inactive
same,outcome,[18],inactive
same,outcome,[4],inactive
same,outcome,[5],inactive
same,inhibition,[6]; at 0.5 µM,-8.32% (inactive) and -28.4% (inactive)
same,inhibition,[6]; [21],-17.9% and -11.5%
same,inhibition,[6]; [22],16.2% and -37.9%
same,inhibition,[6]; [23],-31% and -23.1%
same,inhibition,[7]; at 0.5 µM,2.38% (inactive) and -59.4% (inactive)
same,inhibition,[7]; [24],-8.75% and -29.4%
same,inhibition,[7]; [25],11.3% and -77.4%
same,inhibition,[8]; at 0.5 µM,6.65% (inactive) and -10.7% (inactive)
same,inhibition,[8]; [26],8.02% and -14.5%
same,inhibition,[8]; [27],1.03% and -2.03%
same,inhibition,[9]; at 0.5 µM,9.26% (inactive) and -11.7% (inactive)
same,inhibition,[9]; [28],1.2% and -34.8%
same,inhibition,[9]; [29],-6.87% and -27.5%
same,inhibition,[10]; at 0.5 µM,8.17% (inactive) and -25% (inactive)
same,inhibition,[10]; [22],-0.428% and -22.3%
same,inhibition,[10]; [23],15.8% and -23.2%
same,inhibition,[11]; [30],11.8% and -20.6%
same,inhibition,[11]; at 0.5 µM,7.12% (inactive) and -21.5% (inactive)
same,inhibition,[11]; [31],16.5% and -12.9%
same,inhibition,[12],6.1% (inactive) and -13.7% (inactive)
same,inhibition,[12]; [32],3.75% and -11.6%
same,inhibition,[12]; [33],18.5% and -10.3%
same,inhibition,[13]; at 0.5 µM,0.676% (inactive) and -23.4% (inactive)
same,inhibition,[13]; [34],4.02% and -10.6%
same,inhibition,"[13]; cisplatin combination, at 5 µM",-30.1% and 9.58%
same,inhibition,[13]; [35],29.1% and 10.4%
same,inhibition,"[13]; single agent, at 5 µM",10.6% and -23.7%
same,inhibition,[14]; at 0.5 µM,4.65% (inactive) and -11.2% (inactive)
same,inhibition,"[14]; cisplatin combo, at 5 µM",33.1% and 20.6%
same,inhibition,[14]; [36],20.2% and -17.2%
same,inhibition,[14]; [22],10.8% and 27.7%
same,inhibition,"[14]; single agent, at 5 µM",-13.7% and -20.9%
same,inhibition,[15]; at 0.5 µM,-2.03% (inactive) and 7.29% (inactive)
same,inhibition,[15]; [37],-9.08% and 1.78%
same,inhibition,[15]; [38],1.49% and 10%
same,inhibition,"[15]; single agent, at 0.05 µM",0.986% and -9.64%
same,inhibition,"[15]; single agent, at 5 µM",-15.6% and -9.76%
CC(=O)NCCCS(=O)(=O)O,outcome,[2],inactive
same,outcome,[3],inactive
same,outcome,[5],inactive
same,luciferase signal,[19],52 AU (inactive)
Cn1c(=O)c2c(ncn2CC2OCCO2)n(C)c1=O,outcome,[2],inactive
same,outcome,[3],inactive
same,outcome,[4],inactive
same,outcome,[5],inactive
same,z-score,[20],0.585 (inactive)
CN(C)CCN(Cc1ccc(Cl)cc1)c1ccccn1,fluorescence slope change,[16],92.6% (active)
same,outcome,[1],inactive
same,outcome,[18],inactive
Nc1cc(C(Cl)=C(Cl)Cl)c(S(N)(=O)=O)cc1S(N)(=O)=O,outcome,[1],inactive
same,outcome,[17],inactive
same,outcome,[2],inactive
same,outcome,[3],inactive
same,outcome,[18],inactive
same,outcome,[4],inactive
same,outcome,[5],inactive
CN(N=O)C(=O)N[C@@H]1[C@@H](O)[C@H](O)[C@@H](CO)O[C@@H]1O,outcome,[2],inactive
same,outcome,[3],inactive
same,outcome,[4],inactive
same,outcome,[5],inactive
same,luciferase signal,[19],120 AU (inactive)
